Laboratory results reported in PubChem BioAssay AID493008 (The Scripps Research Institute Molecular Screening Center, 2010).
The whole screen tested about 340,000 compounds, of which about 800 (0.24%) were called active.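 Rule for the calls: active = activation above the mean over all tested compounds plus 3 SD (cut at about 30% in these data); inactive = the rest.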 The entries come from a sample that favours actives as a whole.

Target: Troponin I, cardiac muscle (Homo sapiens) + Troponin T, cardiac muscle (Homo sapiens) + Troponin C, slow skeletal and cardiac muscles (Homo sapiens) (UniProt P19429+P45379+P63316)
Assay: cardiac RTF calcium sensitivity activators, primary screen, biochemical, IANBD-TnC fluorescence, EC20 calcium (AID 493008);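 note: rise in fluorescence read as greater calcium sensitivity of cardiac thin filaments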
Details: IANBD-labeled TnC RTF fluorescence at EC20 calcium; at 7.2 µM; stronger effect = higher value; 0% EC20 calcium, 100% full calcium

Compound | activation
Cc1ccc(N(Cc2cc(=O)[nH]c3ccccc23)C(=O)CCl)cc1 | -2.09% (inactive)
Cc1ccsc1-c1cc(C(=O)O)c2c(ccc3ccccc32)n1 | 2.92% (inactive)
CCc1ccc2ncc(C(=O)c3ccccc3)c(N3CCOCC3)c2c1 | 6.46% (inactive)
O=c1cc(N2CCCCC2)c(-c2ccccc2)nn1Cc1cccc(F)c1 | -0.45% (inactive)
COc1ccc(/C=C/C(=O)OCC(=O)NC2CCCCCC2)cc1OC | -4.52% (inactive)
CCCNCc1cc(OCC)c(OCC(=O)Nc2ccccc2)cc1Br | 4.49% (inactive)
Cc1nc([N+](=O)[O-])cn1CC(=O)Nc1ccc(Cl)cc1 | 0.6% (inactive)
COc1ccc(-c2onc3ccc(C(C)=O)cc23)cc1 | 42.2% (active)
CCCN(CCC)C(=O)C1c2ccccc2Oc2ccccc21 | 98.3% (active)
O=C(COC(=O)c1ccncc1)Nc1ccc2c(c1)OCO2 | -5.52% (inactive)
Oc1[nH]c2ccccc2c1N=Nc1c(F)c(F)c(F)c(F)c1F | 3.02% (inactive)
O=C(CCC(=O)N1CCCC1)Nc1ccc([N+](=O)[O-])cc1 | -1.36% (inactive)
COc1ccc(C2c3ccc(O)cc3Oc3ncn(CCCO)c(=N)c32)cc1OC (centres undefined) | 91.1% (active)
C=CCNc1nnc(C)c2ccccc12 | 6.46% (inactive)
CCOC(=O)CC(NC(=O)C1c2ccccc2Oc2ccccc21)c1ccc(C)cc1 (centres undefined) | 4.5% (inactive)
Cc1c(C)n2c(SCC(=O)NC3CCCC3)nnc2[nH]c1=O | 0.28% (inactive)
O=C(N/N=C/C=C/c1ccco1)c1cccs1 | 1.5% (inactive)
Cc1ccccc1OCCC(=O)OCC(=O)NC(C)c1ccccc1 (centres undefined) | 1.21% (inactive)
CCOc1nc(OCC)nc(-n2cc(-c3ccccc3)nn2)n1 | -0.01% (inactive)
CCCCNC(=O)Nc1c(C)cc(SC#N)cc1C | -8.62% (inactive)

Compound | activation
Cn1cccc1C(=O)N1CCc2ccccc2C1 | 1.33% (inactive)
Cc1nn(-c2ncccn2)c2c1C(=O)CC(C)(C)C2Br (centres undefined) | 1.48% (inactive)
Cc1ccc(-c2nn(-c3ccccc3)cc2/C=C2\SC(=S)N(CCCCCC(=O)O)C2=O)o1 | 48.1% (active)
Cc1cccc(NC(=O)CN2CCN(CC(=O)NCC3(N4CCCCC4)CCCCC3)CC2)c1C | -1.57% (inactive)
Cc1cc(F)ccc1N1CCC(N2CCN(C)C(CCO)C2)CC1 (centres undefined) | 0.01% (inactive)
COc1ccc(C(=O)Oc2ccc(-c3nnco3)cc2)cc1S(=O)(=O)N1CCOCC1 | 5.67% (inactive)
O=C(NC(Cc1c[nH]c2ccccc12)C(=O)N/N=C/c1ccc(Br)cc1)c1cccs1 (centres undefined) | -5.25% (inactive)
O=C(CC12CC3CC(CC(C3)C1)C2)Nc1ccc2c(c1)COC2=O | -1.12% (inactive)
CCN(CC)CCn1c2ccc(Cl)cc2c2nc(C)sc21 | 1.89% (inactive)
C[n+]1ccc(/C=C/c2c[nH]c3ccccc23)cc1 | 154% (active)
COCCCNC(=O)C1CCN(c2ccc(N3CCOCC3)nn2)CC1 | 1.09% (inactive)
COc1ccc(N2CC(C(=O)N[C@@H](C)C(=O)N3CCCCC3)CC2=O)cc1 (some centres undefined) | 2.39% (inactive)
CCCC1OC23CCCCC2C(C#N)(C#N)C1(C#N)C(=N)O3 (centres undefined) | 35% (active)
CN(O)C(=S)c1ccccc1 | -1.46% (inactive)
O=C(/C=C(O)/C=C/c1ccc(O)cc1)/C=C/c1ccc(O)cc1 | 40.2% (active)
O=C(NNC1CC(=O)N(c2cccc(Cl)c2)C1=O)c1cccnc1 (centres undefined) | 3.38% (inactive)
Cc1ccc(/C=C2/SC(=S)N(CCC(=O)NCCCN3CCOCC3)C2=O)cc1 | 2.69% (inactive)
CSC1=NCCN1C(=O)Cc1cccc2ccccc12 | -2.5% (inactive)
CC1CCCCC12NC(=O)N(CC(=O)OCc1c(F)cccc1Cl)C2=O (centres undefined) | -6.16% (inactive)
O=C(CSc1nnc(C2CC2)n1Cc1ccccc1)Nc1cccnc1Cl | 1.37% (inactive)

Compound | activation
Nc1ccc2nc3c(=O)[nH]c(=S)[nH]c3nc2c1 | 266% (active)
O=C(NC1CCCC1)C(c1ccco1)N(C(=O)c1csnn1)c1ccccc1 (centres undefined) | -5.15% (inactive)
Cc1cc(-c2n[nH]c(=S)n2/N=C/C(Br)=C/c2ccccc2)n[nH]1 | 0.67% (inactive)
CC1CN(Cc2ccccc2)C(=S)NC1=O (centres undefined) | -1.27% (inactive)
Cc1ccc(C2=CSC3=NS(=O)(=O)CCN23)cc1C | 13.6% (inactive)
COCCCNC(=O)CNC(=S)N(Cc1cc(OC)c(OC)c(OC)c1)C1CCCC1 | -8.44% (inactive)
N#Cc1c(NCCO)ccc([N+](=O)[O-])c1NCCO | -0.27% (inactive)
CCCNC(=O)C(=O)Nc1cc2c3c(c1)CCC(=O)N3CCC2 | -3.33% (inactive)
C=CCn1c(SCC(=O)c2c(N)n(C)c(=O)n(C)c2=O)nc2sc(CC)cc2c1=O | 1.89% (inactive)
Cc1ccccc1NC(=O)c1ccc(COc2ccc3c(C)cc(=O)oc3c2)cc1 | 1.18% (inactive)
O=C(C[n+]1cc(Br)cc2ccccc21)c1ccc(F)cc1 | -1.35% (inactive)
CCOc1ccc(-n2cnnn2)cc1S(=O)(=O)N1CCC(C)CC1C (centres undefined) | -1.75% (inactive)
COc1cc(C(=O)N2C(=O)c3cccc(N)c3C2=O)cc(OC)c1OC | -5.72% (inactive)
CCC1CCCCN1C(=O)Nc1cccc(NC(=O)N2CCCCC2CC)c1 (centres undefined) | -3.65% (inactive)
CC1CCN(c2c(NCc3ccc(C(=O)NCc4ccccc4)cc3)c(=O)c2=O)CC1 | 13.9% (inactive)
CCOc1cc(C=NNC(=O)CCCC(=O)NN=Cc2ccc(O)c(OCC)c2)ccc1O | 3.71% (inactive)
O=C(CSc1ncccn1)N1CCCC1 | 4.22% (inactive)
COc1ccccc1N(CC(=O)Nc1ccc(C)cc1Cl)S(=O)(=O)c1cccs1 | -7.85% (inactive)
NS(=O)(=O)c1ccc(N=Nc2c(O)[nH]c3ccc(Br)cc23)cc1 | -6.02% (inactive)
